Measurements from PubChem BioAssay (NCATS).
Inconclusive results are not listed. Active and inactive are the calls of the source. Unless noted, the call rests on the fitted dose curve; in most records, active means well fitted curve in the direction sought with a large enough effect; inconclusive means small, poorly fitted or top-dose-only effect, or another doubt; inactive means no such curve, though single readings can be large; an effect the other way counts as inactive or inconclusive.

Assays:
[1] = AP1 Signaling Pathway (AID 357; active means well fitted curve in either direction with a large enough effect, not every such curve was filed as active; further: on the % scale 0 is the no-effect control and ±100 the full control effect); details: ME-180 AP-1-bla reporter, EGF-induced, beta-lactamase ratio, 5 h; at 7.69 µM (top of the series) unless noted
How it was run: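 Titration-series screen for positive or negative modulators of EC50 EGF-induced signaling in ME-180 cells carrying an AP-1-driven beta-lactamase reporter. After 5 hours at 37 degrees Celsius, CCF4 460nm/530nm emission ratio gave %Activity; AC50 values derived.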

[2] = molecular target: Cytochrome P450 1A2 (Homo sapiens) (UniProt P05177); test: p450-cyp1a2 (AID 410; calls by dose curve; further: potency means the concentration at half of the fitted maximal effect;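 on activity change, negative = inhibition: -100% = full effect of reference inhibitor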)
How it was run: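 20nM CYP1A2, 100uM Luciferin-ME (=Km), 100mM KPO4; cpd 10 min RT; +NADPH regen, 60 min RT; stop/detect 20 min; luminescence. Normalized to furafylline 57 uM = full inhibition.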

[3] = NFAT Signaling Pathway (AID 444; active means well fitted curve in either direction with a large enough effect, not every such curve was filed as active;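 further: carbachol stimulus at about its EC50 of 1 µM final; on the % scale 0 is the no-effect control and ±100 the full control effect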); details: Jurkat NFAT-bla M1, carbachol, beta-lactamase ratio, 5 h; at 7.69 µM (top of the series) unless noted
How it was run: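 Jurkat cells carrying an NFAT-driven β-lactamase reporter and co-transfected muscarinic M1 receptor were treated with compound plus carbachol (1 uM final, an EC50 level) for 5 h at 37 °C. CCF4 loading followed for 1 h at RT; 460/530 nm ratio gave %activity.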

[4] = molecular target: Glucocorticoid receptor (Homo sapiens) (UniProt P04150); test: GR-GFP Redistribution (AID 450;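 active means compounds whose dose series gives a full or clear partial fitted curve of increased nuclear translocation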; further: potency means the concentration at half of the fitted maximal effect); details: U2OS GR-GFP nuclear translocation, laser cytometry, 2 h
[5] = molecular target: Glucocorticoid receptor (Homo sapiens) (UniProt P04150); test: GR-EFC Redistribution (AID 451; calls by dose curve; further: potency means the concentration at half of the fitted maximal effect); details: CHO-K1 GR-EFC translocation, beta-gal luminescence, 2 h
How it was run: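 CHO-K1 cells stably expressing nuclear-localized β-gal enzyme acceptor and GR fused C-terminally to the enzyme donor fragment; ligand-driven nuclear translocation restores β-gal by complementation. Compounds titrated up to 46 uM final, 2 h at 37 °C; luminescence read.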

[6] = molecular target: Mitogen-activated protein kinase 10 (Mus musculus) (UniProt Q61831); test: JNK3 AlphaScreen Assay (AID 530; active means well fitted curve in either direction with a large enough effect, not every such curve was filed as active;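 further: kinase came from lysate of stimulated human HepG2 cells; signal reports phosphorylation of biotinylated GST-cJun 1-79 at Ser73 with 10 µM ATP; on the % scale 0 is the no-effect control and ±100 the full control effect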)
How it was run: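 Biotinylated GST-cJun(1-79) served as substrate for JNK3 in HepG2 lysates stimulated with IL-1beta and TNF-alpha. ATP was 10 uM final, pH 7.6. Ser73 phosphorylation was quantified by AlphaScreen (680 nm excitation).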

[7] = molecular target: 3',5'-cyclic-AMP phosphodiesterase 4B (Homo sapiens) (UniProt Q07343); test: qHTS Assay for Inhibitors of PDE-IV (AID 607; active means well fitted activation curve with a large enough effect in the main read-out, with a control signal flat, not every such curve was filed as active; further: % of control where 0% means no effect)
How it was run: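 Live HEK293 cells with a modified cyclic nucleotide-gated (CNG) channel report intracellular cAMP via membrane-potential dye fluorescence (ex 535/em 590 nm). Endogenous PDE-IV was targeted. Compounds were tested at up to 22.9 uM final; RO 20-1724 100 uM served as control.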

[8] = molecular target: Guanine nucleotide-binding protein G(i) subunit alpha-1 (Homo sapiens) (UniProt P63096); test: qHTS Assay for Inhibitors of RGS12 GoLoco Motif Activity (Green Fluorophore) (AID 879);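 further: 0% = labeled peptide with Gαi1 and full inhibition = labeled peptide alone without protein; negative values mean loss of peptide binding seen as reduced polarization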
How it was run: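 A drop in FITC polarization marked displacement of the FITC-tagged RGS12 GoLoco peptide (10 nM) from Gαi1 (50 nM). Compounds were incubated 10 min at room temperature in Tris pH 7.5 buffer containing 150 mM NaCl, 0.1 mM GDP and 0.05% NP40; unlabeled peptide titration served as control.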

[9] = molecular target: Muscarinic acetylcholine receptor M1 (Rattus norvegicus) (UniProt P08482); test: qHTS Assay for Antagonists of Acetylcholine Muscarinic M1 Receptor: Measurement of IP-One Response (AID 944); further: nearly all actives have a fitted effect of over 75% in size
How it was run: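 Read-out: HTRF competition between d2-IP1 and Eu-cryptate anti-IP1 antibody, emission 620 and 665 nm. Stimulus was carbachol, EC80 (200 nM), for 30 min in M1-CHO cells (rat receptor), after 10 min compound pre-treatment.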

[10] = molecular target: Pyruvate kinase (Leishmania mexicana) (UniProt Q27686); test: qHTS Validation Assay for Inhibitors of Leishmania Mexicana Pyruvate Kinase (AID 945);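 further: 0% = DMSO only neutral control wells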
How it was run: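 Read-out: luminescence from PKLight stop/detection reagent, data normalized to DMSO. Reaction: 0.2 nM E451W LmPYK, 0.5 mM PEP, 0.1 mM ADP, pH 7.2, 1 h room temperature.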

[11] = molecular target: Pyruvate kinase PKM (Homo sapiens) (UniProt P14618); test: qHTS Assay for Activators of Human Muscle Pyruvate Kinase (AID 954; active means well fitted curve in the direction sought with a large enough effect, not every such curve was filed as active;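 further: 0% = uninhibited enzyme and -100% = no enzyme or full thiadiazolimine inhibition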)
How it was run: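 Screening used highly purified human pyruvate kinase M2 under submaximal activity, with PEP at its Km and ADP below Km. After an hour at room temperature, ATP was read by luciferase luminescence.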

[12] = molecular target: Alpha-galactosidase A (Homo sapiens) (UniProt P06280); test: Counterscreen for Glucocerebrosidase Inhibitors: qHTS Assay for Human alpha-Galactosidase at pH 4.5 (AID 992); further: 0% is about no effect
How it was run: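 Each compound is preincubated briefly with 2 nM enzyme before substrate addition (80 uM); plates then sit 20 min at ambient temperature, are quenched with 1M NaOH/1M glycine, and read fluorometrically.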

[13] = molecular target: alpha-glucosidase (Oryza sativa, rice) (UniProt Q653V4); test: Counterscreen for Glucocerebrosidase Inhibitors: qHTS Assay for Rice alpha-Glucosidase at pH 5.0 (AID 997);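 further: 0% = full activity with enzyme and -100% = basal without enzyme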
How it was run: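 Endpoint fluorogenic assay at pH 5.0: compounds (0.7 nM to 77 uM) titrated against 4 nM rice enzyme and 400 uM 4-MU-alpha-glucoside for 20 min at room temperature; NaOH/glycine stop, read ex 365/em 440 nm, Hill-fitted AC50.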

[14] = Stat Signaling Pathway (AID 446; active means well fitted curve in either direction with a large enough effect, not every such curve was filed as active); details: ME-180 (cervical carcinoma) SIE beta-lactamase reporter, IL-6 stimulated, 5 h; at 7.69 µM (top of the series) unless noted
How it was run: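 Overnight-plated ME-180 cells bearing a STAT Inducible Element beta-lactamase reporter; 5 h co-exposure to compound and 40 pM IL-6; values normalized to 300 pM IL-6 and 125 nM JAK inhibitor controls.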

[15] = molecular target: Cytochrome P450 2C9 (Homo sapiens) (UniProt P11712); test: qHTS Assay for Inhibitors and Substrates of Cytochrome P450 2C9 (AID 883)
How it was run: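 CYP2C9 deoxyluciferin hydroxylation, 37C, 60 min with NADPH regeneration; 10nM enzyme, 100uM Luciferin-H (KM). Glo detection reagent stopped reaction; luminescence normalized to sulphaphenazole (57uM) full inhibition.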

[16] = molecular target: Cytochrome P450 2D6 (Homo sapiens) (UniProt P10635); test: qHTS Assay for Inhibitors and Substrates of Cytochrome P450 2D6 (AID 891);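 further: luciferin methyl ether substrate demethylated by CYP2D6 with NADPH regeneration; on the % scale 0 is the no-effect control and ±100 the full control effect; nearly all actives have a fitted effect of over 60% in size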
How it was run: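 Luminescent read-out of luciferin formed by 5 nM human CYP2D6 demethylating 30 uM Luciferin-ME EGE (Km level) over 60 min at room temperature after NADPH regeneration addition. Data normalized to full inhibition by 1.43 uM quinidine.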

[17] = molecular target: Cytochrome P450 2C19 (Homo sapiens) (UniProt P33261); test: qHTS Assay for Inhibitors and Substrates of Cytochrome P450 2C19 (AID 899); further: on the % scale 0 is the no-effect control and ±100 the full control effect; nearly all actives have a fitted effect of over 60% in size
How it was run: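 In 50mM KPO4, the reaction held 5nM enzyme and KM-level (10uM) Luciferin-H EGE; it ran 60 min at 37C after NADPH regeneration and a 10 min compound preincubation. Luminescence values were scaled to 57uM ketoconazole as complete inhibition.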

[18] = molecular target: Cytochrome P450 3A4 (Homo sapiens) (UniProt P08684); test: qHTS Assay for Activators of Cytochrome P450 3A4 (AID 885); further: nearly all actives have a fitted effect of over 65% in size
How it was run: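 Using 20nM recombinant human CYP3A4 in potassium phosphate (200mM), substrate Luciferin-PPXE at 25uM, luminescent luciferin detection followed a 60-min RT NADPH reaction; data scaled to 57 uM ketoconazole.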

[19] = qHTS Assay for Identification of Small Molecule Agonists for Thrombopoietin (TPO) Signaling Pathway (AID 917); further: on the % scale 0 is the no-effect control and ±100 the full control effect
How it was run: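 Ba/F3 (mouse) + hTPO receptor + GpIIb-promoter luciferase; IL-3 withdrawn overnight; compound + 26 pM TPO (EC50), 24 hrs, 37 C, 5% CO2; Steadylite luminescence, 10 min RT.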

[20] = molecular target: Muscarinic acetylcholine receptor M1 (Rattus norvegicus) (UniProt P08482); test: qHTS Assay for Antagonists of Acetylcholine Muscarinic M1 Receptor: Kinetic Measurement of Intracellular Calcium Response (AID 943);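 further: Fluo-4 calcium signal as peak divided by basal fluorescence over 4 min; nearly all actives have a fitted effect of over 75% in size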
How it was run: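 Read-out: peak over basal Fluo-4 fluorescence, kinetic at 1 Hz for 4 min after EC80 carbachol (100 nM final). Rat M1-CHO cells, dye loaded 1 h at 37C, compound added 10 min before agonist.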

Cytochrome P450 1A2 (Homo sapiens), sequence (P05177 whole entry, looked up): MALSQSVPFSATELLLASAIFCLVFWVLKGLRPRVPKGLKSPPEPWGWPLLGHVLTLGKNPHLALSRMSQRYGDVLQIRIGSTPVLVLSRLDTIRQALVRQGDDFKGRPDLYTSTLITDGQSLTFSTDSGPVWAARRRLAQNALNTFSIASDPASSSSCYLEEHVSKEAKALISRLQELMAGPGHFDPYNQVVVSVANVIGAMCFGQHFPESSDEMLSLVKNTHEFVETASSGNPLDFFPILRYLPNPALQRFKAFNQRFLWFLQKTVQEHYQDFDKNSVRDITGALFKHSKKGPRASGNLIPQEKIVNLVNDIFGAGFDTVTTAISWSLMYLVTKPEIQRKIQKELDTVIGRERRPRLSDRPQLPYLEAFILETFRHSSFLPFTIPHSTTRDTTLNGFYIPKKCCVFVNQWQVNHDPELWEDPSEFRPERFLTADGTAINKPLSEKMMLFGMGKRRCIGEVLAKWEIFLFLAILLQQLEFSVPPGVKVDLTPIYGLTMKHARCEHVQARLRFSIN
Pyruvate kinase PKM (Homo sapiens), sequence (P14618 whole entry, looked up): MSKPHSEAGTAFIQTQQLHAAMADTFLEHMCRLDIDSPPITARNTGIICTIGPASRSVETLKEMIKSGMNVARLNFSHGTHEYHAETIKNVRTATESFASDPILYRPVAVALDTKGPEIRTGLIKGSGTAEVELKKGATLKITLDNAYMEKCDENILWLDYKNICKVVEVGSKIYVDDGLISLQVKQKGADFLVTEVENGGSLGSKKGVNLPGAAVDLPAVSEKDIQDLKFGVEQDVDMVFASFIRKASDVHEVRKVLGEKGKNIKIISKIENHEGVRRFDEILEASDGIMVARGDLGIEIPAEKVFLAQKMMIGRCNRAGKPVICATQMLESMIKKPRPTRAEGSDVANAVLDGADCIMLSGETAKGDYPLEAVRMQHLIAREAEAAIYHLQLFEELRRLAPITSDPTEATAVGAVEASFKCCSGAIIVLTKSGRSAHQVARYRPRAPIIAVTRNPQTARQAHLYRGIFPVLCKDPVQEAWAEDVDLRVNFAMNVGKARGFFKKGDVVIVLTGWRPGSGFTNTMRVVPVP
Glucocorticoid receptor (Homo sapiens), sequence (P04150 whole entry, looked up, the tested form may be a part): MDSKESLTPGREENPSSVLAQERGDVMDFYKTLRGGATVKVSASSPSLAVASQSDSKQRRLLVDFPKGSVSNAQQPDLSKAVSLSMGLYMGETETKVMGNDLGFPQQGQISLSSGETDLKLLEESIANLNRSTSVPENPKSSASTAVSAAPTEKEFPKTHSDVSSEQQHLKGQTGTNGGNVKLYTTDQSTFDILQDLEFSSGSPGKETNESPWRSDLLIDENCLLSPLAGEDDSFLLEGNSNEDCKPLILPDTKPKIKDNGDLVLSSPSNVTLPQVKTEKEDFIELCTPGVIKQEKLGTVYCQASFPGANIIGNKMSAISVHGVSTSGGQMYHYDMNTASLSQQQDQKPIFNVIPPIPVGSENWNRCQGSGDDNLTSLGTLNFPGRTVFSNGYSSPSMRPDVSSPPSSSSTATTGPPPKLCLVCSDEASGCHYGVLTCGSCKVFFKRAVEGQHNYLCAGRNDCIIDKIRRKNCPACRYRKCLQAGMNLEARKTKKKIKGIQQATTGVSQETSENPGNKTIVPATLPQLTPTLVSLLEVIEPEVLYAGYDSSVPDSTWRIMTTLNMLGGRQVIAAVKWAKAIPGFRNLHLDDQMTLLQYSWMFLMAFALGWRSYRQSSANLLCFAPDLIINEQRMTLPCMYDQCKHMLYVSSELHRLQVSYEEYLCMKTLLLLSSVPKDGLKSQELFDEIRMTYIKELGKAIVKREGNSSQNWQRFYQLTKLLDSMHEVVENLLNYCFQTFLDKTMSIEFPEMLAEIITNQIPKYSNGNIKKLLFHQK
Alpha-galactosidase A (Homo sapiens), sequence (P06280 whole entry, looked up): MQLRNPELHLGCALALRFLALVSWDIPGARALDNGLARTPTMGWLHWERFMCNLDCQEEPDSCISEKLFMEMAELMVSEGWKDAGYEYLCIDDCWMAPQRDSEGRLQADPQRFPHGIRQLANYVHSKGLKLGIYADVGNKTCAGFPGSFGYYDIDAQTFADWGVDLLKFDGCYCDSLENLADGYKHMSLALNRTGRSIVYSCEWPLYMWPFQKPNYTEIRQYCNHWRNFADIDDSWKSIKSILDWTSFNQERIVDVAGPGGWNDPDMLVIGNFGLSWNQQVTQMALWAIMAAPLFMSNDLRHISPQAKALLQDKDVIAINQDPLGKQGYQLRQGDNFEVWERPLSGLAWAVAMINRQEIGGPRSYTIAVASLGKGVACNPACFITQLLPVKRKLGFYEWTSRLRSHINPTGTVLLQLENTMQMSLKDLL
3',5'-cyclic-AMP phosphodiesterase 4B (Homo sapiens), sequence (Q07343 whole entry, looked up): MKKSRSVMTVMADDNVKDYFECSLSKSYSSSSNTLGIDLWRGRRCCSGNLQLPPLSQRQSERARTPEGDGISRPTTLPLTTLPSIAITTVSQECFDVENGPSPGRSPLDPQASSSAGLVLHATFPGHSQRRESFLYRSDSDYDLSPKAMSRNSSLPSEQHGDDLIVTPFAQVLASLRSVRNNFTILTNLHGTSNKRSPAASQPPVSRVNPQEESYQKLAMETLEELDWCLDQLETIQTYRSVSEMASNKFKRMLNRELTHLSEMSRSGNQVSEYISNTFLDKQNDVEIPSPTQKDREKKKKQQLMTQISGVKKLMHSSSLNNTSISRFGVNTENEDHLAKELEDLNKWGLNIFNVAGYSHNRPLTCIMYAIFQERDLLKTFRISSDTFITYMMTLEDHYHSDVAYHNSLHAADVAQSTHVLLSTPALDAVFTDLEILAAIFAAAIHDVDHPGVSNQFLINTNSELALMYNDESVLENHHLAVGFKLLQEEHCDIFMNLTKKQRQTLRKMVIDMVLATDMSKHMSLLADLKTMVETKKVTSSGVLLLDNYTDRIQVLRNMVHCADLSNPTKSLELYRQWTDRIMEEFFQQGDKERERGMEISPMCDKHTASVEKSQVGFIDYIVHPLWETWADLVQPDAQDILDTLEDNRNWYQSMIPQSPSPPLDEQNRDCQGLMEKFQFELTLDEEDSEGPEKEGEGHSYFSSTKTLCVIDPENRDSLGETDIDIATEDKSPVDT
Pyruvate kinase (Leishmania mexicana), sequence (Q27686 2-499 E452W): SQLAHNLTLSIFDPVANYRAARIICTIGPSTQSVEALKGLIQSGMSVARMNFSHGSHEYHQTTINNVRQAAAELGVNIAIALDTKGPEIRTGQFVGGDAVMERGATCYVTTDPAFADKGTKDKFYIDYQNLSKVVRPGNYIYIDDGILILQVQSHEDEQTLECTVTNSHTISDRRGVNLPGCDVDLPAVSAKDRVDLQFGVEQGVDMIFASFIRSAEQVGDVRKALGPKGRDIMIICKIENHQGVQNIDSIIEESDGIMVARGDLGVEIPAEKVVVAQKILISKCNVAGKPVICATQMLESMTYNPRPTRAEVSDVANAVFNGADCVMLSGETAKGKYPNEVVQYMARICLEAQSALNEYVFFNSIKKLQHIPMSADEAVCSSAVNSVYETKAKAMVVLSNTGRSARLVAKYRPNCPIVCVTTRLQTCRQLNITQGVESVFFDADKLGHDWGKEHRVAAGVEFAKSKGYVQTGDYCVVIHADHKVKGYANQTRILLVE
Muscarinic acetylcholine receptor M1 (Rattus norvegicus), sequence (P08482 whole entry, looked up): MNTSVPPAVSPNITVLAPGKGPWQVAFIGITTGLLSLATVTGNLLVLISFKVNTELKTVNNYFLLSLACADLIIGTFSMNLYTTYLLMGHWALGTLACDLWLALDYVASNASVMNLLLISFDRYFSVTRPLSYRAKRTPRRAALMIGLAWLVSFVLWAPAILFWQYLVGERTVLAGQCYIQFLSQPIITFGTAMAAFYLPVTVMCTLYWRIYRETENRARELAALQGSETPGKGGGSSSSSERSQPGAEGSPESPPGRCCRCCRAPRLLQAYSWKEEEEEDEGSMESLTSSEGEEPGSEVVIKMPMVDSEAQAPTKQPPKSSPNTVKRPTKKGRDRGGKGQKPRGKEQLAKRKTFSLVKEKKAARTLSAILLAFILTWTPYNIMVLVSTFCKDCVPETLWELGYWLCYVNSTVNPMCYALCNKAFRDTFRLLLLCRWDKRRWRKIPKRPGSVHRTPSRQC
Guanine nucleotide-binding protein G(i) subunit alpha-1 (Homo sapiens), sequence (P63096 whole entry, looked up): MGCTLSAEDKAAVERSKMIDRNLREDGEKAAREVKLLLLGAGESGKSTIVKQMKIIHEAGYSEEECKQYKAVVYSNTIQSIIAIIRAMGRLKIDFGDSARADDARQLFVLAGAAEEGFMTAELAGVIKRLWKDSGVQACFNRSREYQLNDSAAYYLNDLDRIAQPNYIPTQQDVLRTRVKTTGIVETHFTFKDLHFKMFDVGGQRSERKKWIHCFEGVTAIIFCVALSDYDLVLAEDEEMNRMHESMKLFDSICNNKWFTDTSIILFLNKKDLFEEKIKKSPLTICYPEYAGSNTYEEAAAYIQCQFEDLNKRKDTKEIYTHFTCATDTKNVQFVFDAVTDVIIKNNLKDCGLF
Cytochrome P450 2D6 (Homo sapiens), sequence (P10635 whole entry, looked up): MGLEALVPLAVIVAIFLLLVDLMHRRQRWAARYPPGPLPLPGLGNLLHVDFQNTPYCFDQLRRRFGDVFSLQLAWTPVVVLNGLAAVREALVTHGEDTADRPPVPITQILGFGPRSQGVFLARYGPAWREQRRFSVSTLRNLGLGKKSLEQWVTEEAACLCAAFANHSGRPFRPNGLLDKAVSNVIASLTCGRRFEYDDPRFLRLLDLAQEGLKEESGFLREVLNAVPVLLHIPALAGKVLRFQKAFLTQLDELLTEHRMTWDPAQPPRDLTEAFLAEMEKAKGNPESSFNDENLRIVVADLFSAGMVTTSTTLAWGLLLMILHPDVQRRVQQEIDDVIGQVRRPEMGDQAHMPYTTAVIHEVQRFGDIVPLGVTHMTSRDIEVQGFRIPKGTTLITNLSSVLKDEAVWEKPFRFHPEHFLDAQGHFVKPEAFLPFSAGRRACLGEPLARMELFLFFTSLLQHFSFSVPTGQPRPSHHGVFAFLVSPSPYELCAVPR

C=CCN1CCc2c(cc(O)c(O)c2Cl)[C@H](c2ccccc2)C1
active: Potency [2] 20 µM
inactive: activity change, negative = inhibition [1] -17.1% [at 38 µM] | activity change, negative = inhibition [3] -17.9% [at 38 µM] | Potency [4] > 46 µM | Potency [5] > 46 µM | Potency [6] | Potency [7] | outcome [8] | Potency [9] | outcome [10] | outcome [11] | outcome [12] | Potency [13]

Cc1cccc(C)c1OC[C@@H](N)C(C)C
inactive: activity change, negative = inhibition [1] 9.48% [at 38 µM] | activity change, negative = inhibition [3] 4.41% [at 38 µM] | Potency [4] > 46 µM | Potency [5] > 46 µM | Potency [6] | Potency [7] | outcome [8] | Potency [18] | Potency [9] | outcome [10] | outcome [11] | outcome [12] | Potency [13]
active: Potency [2] 12.6 µM

CNC(=O)[C@@H]1O[C@@H](n2cnc3c(N)ncnc32)[C@@H](O)[C@H]1O
inactive: activity change, negative = inhibition [1] -10.7% [at 38 µM] | Potency [2] | activity change, negative = inhibition [3] 6.42% [at 38 µM] | Potency [4] > 46 µM | Potency [5] > 46 µM | Potency [6] | outcome [8] | outcome [19] | Potency [20] | outcome [10] | outcome [11] | outcome [12] | Potency [13]

C[C@@]12C=CC(=O)C=C1CC[C@@H]1C2=CC[C@]2(C)[C@@H]1CC[C@H]2C(=O)CN1CCN(c2cc(N3CCCC3)nc(N3CCCC3)n2)CC1
inactive: activity change, negative = inhibition [1] 13.8% [at 38 µM] | activity change, negative = inhibition [3] -21.1% [at 38 µM] | activity, negative = inhibition [14] 9.08% [at 38 µM] | Potency [5] > 46 µM | Potency [7] | outcome [19] | outcome [10] | outcome [11] | outcome [12] | Potency [13]
active: Potency [2] 12.6 µM

OC[C@@H]1O[C@@H](n2cnc3c(NC4CCCCC4)ncnc32)[C@@H](O)[C@H]1O
inactive: activity change, negative = inhibition [1] -12.8% [at 38 µM] | Potency [2] | activity change, negative = inhibition [3] 1.85% [at 38 µM] | Potency [4] > 46 µM | Potency [5] > 46 µM | Potency [7] | outcome [8] | Potency [20] | Potency [9] | outcome [10] | outcome [11] | outcome [12] | Potency [13]

CCC[C@@H]1O[C@@H]2C[C@@H]3[C@@H]4CCC5=CC(=O)C=C[C@@]5(C)[C@H]4[C@H](O)C[C@@]3(C)[C@@]2(C(=O)CO)O1
inactive: activity change, negative = inhibition [1] 8.13% [at 38 µM] | Potency [2] | activity change, negative = inhibition [3] 9.04% [at 38 µM] | activity, negative = inhibition [14] 6.66% [at 38 µM] | Potency [6] | Potency [7] | Potency [16] | Potency [17]
